Source: ChEMBL document CHEMBL3988442, “University of Dundee, Small-Polar-MMV Screening Library” (2021)
The whole screen tested about 85,000 compounds, of which about 440 (0.52%) showed an effect of 50% or more. Only a selection was taken, and strong results are over-represented in it overall.

Experiment: In vitro enzyme assay to detect hydrolysis of chlorophenol red-beta-D-[…] directly proportional to the number of Toxoplasma stably expressing beta-galactosidase
Format: functional, organism-based, Toxoplasma gondii
Design: scale not given: in the data most compounds retested in dose-response had high values

Compound	Percent Effect (50 µM)	Percent Effect (10 µM)
COc1ccc(S(=O)(=O)N2C[C@H]3CNC[C@@H](C2)O3)cc1	-2.543%	
Cc1cc(CNCc2c(C)nn(C)c2N2CCOCC2)no1		-17.93%
CCc1cc(N[C@@H]2C[C@H]3CC[C@@H]2C3)n2nccc2n1		9.168%
NC1CCN(C(=O)Nc2ccccc2)C1 (stereo not given)	93.84%	
O=C(CNC(=O)c1cccs1)c1ccccc1	-23.7%	
O=C(COc1ccc(F)cc1)Nc1ccon1	-3.156%	
O=C(Nc1nccs1)c1csc(NC2CCCC2)n1		94.63%
CCN1CC2(CC1=O)CN(Cc1ccco1)CCN(C(=O)C(C)C)C2.O=C(O)C(F)(F)F (stereo not given)		-13.42%
CCn1cc(CN(C)S(=O)(=O)c2ccc(C(C)C)cc2)cn1		71.72%
Cc1ccc(CC(=O)Nc2cc(C(C)C)n[nH]2)cn1		86.76%
O=C(Nc1nc2c(s1)CN(C(=O)NCc1cccs1)CC2)C1CC1		2.193%
Cc1cnc(CN2CC3(CCOC3)CCC2=O)cn1 (stereo not given)	-2.648%	
CCCOc1ccccc1CCCNc1ncnc2oc(C)nc12		12.3%
Cc1cccc(OCCc2noc(C3CNC3)n2)c1	82.99%	
COc1ccc(C(=O)CNC(=O)c2nc(Cl)sc2C(C)C)cc1		18.25%
CC(C)=CCN1CCN(CCO)CC1CCO (stereo not given)	22.16%	
CC(=O)c1ccc(F)cc1NCC(=O)NC1CC1	5.192%	
O=C(CSc1nnnn1Cc1cccs1)NC1CC1	-25.88%	
CC(C)c1cc(NC(=O)c2ccncc2)[nH]n1		64.12%
CC1c2ncc(COc3cccnc3)n2CCN1C(=O)C1=CCCC1.O=C(O)C(F)(F)F (stereo not given)		10.52%
O=C(CCOc1cccc(F)c1)N1CCCC(n2cncn2)C1 (stereo not given)		-5.343%
CC(=O)Nc1nc(C(=O)Nc2nccs2)cs1	1.313%	
COc1ncccc1-c1cccc(C#N)n1	5.499%	
c1ccc(OCC2CC3(CCN(Cc4ccncc4)CC3)CO2)nc1 (stereo not given)		-2.51%

Compound	Percent Effect (50 µM)	Percent Effect (10 µM)
OC1(c2ccccc2)CCCNCC1 (stereo not given)	3.493%	
Cc1n[nH]cc1CNCCNc1ncc(Cl)cc1Cl	5.335%	
O=C(c1cnc(-c2cccnc2)nc1)N1CCSCC1		1.887%
CC(C)c1nc2c(n1C)CCN(Cc1cccc(C(N)=O)c1)C2		-1.993%
CC(C)(C(=O)N1CCOCC1)c1ccccc1	-4.463%	
CCn1ncnc1CN1CCC2(CCN(C)C2)CC1	28.33%	
Cc1nn(C)cc1-c1cc(C(F)(F)F)nc(NC2CCN(C)CC2)n1		3.167%
CCN1CCCN(C(=O)c2ccccc2COC)CC1	3.121%	
CCC(=O)N1CCN(c2ncnc3cc4c(cc23)OCCO4)CC1		75.76%
CCC(OC)c1n[nH]c(=O)n1Cc1cccc(OC)c1 (stereo not given)	-6.855%	
NCc1ccncc1OCC(F)(F)F	19.9%	
Cc1cccc(N2Cc3nc(N4CCC(C)CC4)ncc3C2=O)c1		14.75%
COCc1ccccc1C(=O)N1CCCC(O)C1 (stereo not given)	58.79%	
Cc1cccc(OCC(=O)NCC2CCNCC2)c1	-0.8091%	
CC(=O)Nc1ncc(Br)s1	8.521%	
Cn1cc(C(O)CN)cn1 (stereo not given)	1.018%	
Cc1cc(C)n(C2=NC(NCCC(C)C)c3c(sc4c3CCCC4)N2)n1 (stereo not given)		-32.33%
NC(=O)[C@@H]1Cc2ccccc2CO1	9.404%	
Cc1ccccc1-n1cnnc1SCCOCC1CCCO1 (stereo not given)		-4.234%
O=C(NCCc1ccccc1F)C1CCNCC1	-5.827%	
Cn1cc([C@@H]2OCCC[C@H]2CN)cn1	1.285%	
Cc1cc(C(=O)Nc2cccc(C[S+](C)[O-])c2)on1 (stereo not given)	98.42%	
Cc1cc(C)n(CC2CCCN2CCCS(C)(=O)=O)n1 (stereo not given)		55.61%
CNc1ncc2c(n1)CN(C1CCCC1)C2=O		52.32%

Compound	Percent Effect (50 µM)	Percent Effect (10 µM)
CCC(CC)C(=O)N1C[C@@H](CO)[C@H](N(C)C)C1	16.3%	
CNC(=O)CS(=O)(=O)Cc1cc(=O)n(C)c(=O)n1C	9.101%	
CCO[C@H]1CN(C)C[C@@H]1NC(=O)c1cnc(CC)nc1	7.652%	
CCc1ncc(C(=O)N2CCOCC2CC(=O)c2ccccc2)s1 (stereo not given)		3.663%
OC1CCN(Cc2c(-c3ccco3)[nH]c3ncccc23)CC1		-9.681%
Cc1ccc(CN(C)C(=O)CN2CCCC(Cn3cncn3)C2)cc1 (stereo not given)		-19.93%
c1ccc(-c2noc(CN3CCOC(Cn4cccn4)C3)n2)nc1 (stereo not given)		4.093%
Cc1ccc(Oc2cc(F)ccc2O[C@@H]2CCC[C@@H](N)[C@H]2O)cc1		82.52%
COc1c(CNC2CCOc3c(Cl)cccc32)c(C)nn1C.Cl (stereo not given)		-5.172%
Cc1nc(CNC(=O)N(C)Cc2ccncc2)cs1	-10.17%	
Cc1cccc(NC(=O)C2CCCNC2)n1 (stereo not given)	-13.07%	
CSc1cccc(F)c1CN	2.771%	
Cc1ccc(CN(CCCn2ccnc2)Cc2c[nH]cn2)s1.O=C(O)CC(O)(CC(=O)O)C(=O)O		27.23%
O=C(CCn1cccn1)Nc1cncc(Br)c1O	-6.766%	
CN1CCC(CNC(=O)CCc2cccs2)C1 (stereo not given)	-16.97%	
COCCC1(CN2CCCC(C(N)=O)C2)CCC1 (stereo not given)	-0.683%	
CCC(N)(CC)CNS(=O)(=O)c1ccc2c(c1)CCO2	-2.355%	
CCn1c(NCc2ccc(OC)cc2)nc2c(C)nn(C)c2c1=O		69.56%
Oc1cccc(-c2cc(C3CCN(Cc4cncnc4)C3)ccn2)c1 (stereo not given)		0.5564%
N#CCC(=O)Nc1ccc(N2CCOCC2)cc1	-1.188%	
O=C(CCC1CCCCC1)NCc1c[nH]nn1	1.133%	
CC(CCO)CNS(=O)(=O)c1ccccc1F (stereo not given)	13.76%	
Fc1ccc(CN2CCn3cc(Cn4cccn4)nc3C2)cc1.O=C(O)C(F)(F)F		6.807%
CN(Cc1cc2cc(F)ccc2[nH]1)c1cc(C2CCCNC2)ncn1 (stereo not given)		38.81%

Compound	Percent Effect (50 µM)	Percent Effect (10 µM)
Cl.NC1CCc2nc(-c3cccnc3)nc(Nc3ccc(F)cc3)c2C1 (stereo not given)		24.29%
Cc1ccc(CN2Cc3nnn(C)c3C(COCc3ccccc3)C2)s1.O=C(O)C(F)(F)F (stereo not given)		57.56%
CNC(=O)Cc1noc(CCc2cccc(F)c2)n1	-4.248%	
O=C(CN1CCCC(c2ccn[nH]2)C1)Nc1nc2c(s1)CCC2 (stereo not given)		42.36%
CCCn1c(N2CCCC(C)C2)nc2c(C)nn(C)c2c1=O (stereo not given)		58.79%
COc1ccc(C(C)N(C)Cc2c(C(C)C)[nH]c3ncccc23)cc1 (stereo not given)		-0.3537%
Cc1ccc(-c2cc(C(F)(F)F)nc(N3CCOCC3)n2)s1		-3.229%
CCCn1c(N2CCCC2)nc2c(C)nn(C)c2c1=O		74.14%
O=C(Nc1ccccn1)NC1CCN(c2ccccc2OC(F)F)C1 (stereo not given)		20.62%
Cc1cs/c(=N/C(=O)c2csc(NCC(C)C)n2)[nH]1		19.16%
O=C1CCCN1CCCNS(=O)(=O)c1ccc(Br)s1	-1.058%	
Cc1ncc(CNCC(C)O)c2cc(C(=O)c3ccc(Br)cc3)oc12.Cl (stereo not given)		12.01%
NCc1nc(-c2ccccn2)no1	-15.18%	
O=C(NCCSCc1ccco1)c1cccnc1O	-3.309%	
CCC(N)c1ccccc1OCC(=O)N(C)C (stereo not given)	-2.206%	
CN(CC(=O)N1CCOCC1)Cc1cc(Br)cs1	6.245%	
Cc1ccc(C(=O)NCCCN2CCCC2)cc1	3.9%	
Cn1ncc(C(=O)N2CCN(S(C)(=O)=O)CC2)c1Cl		77.51%
COCc1[nH][nH]c(=O)c1CCN	-30.62%	
O=S1(=O)CCC(NC2CCNCC2)C1 (stereo not given)	0.6188%	
Oc1ccccc1CN1CCCCCC1c1cccs1 (stereo not given)		10.91%
CCc1cc(N2CCCC(CN)C2)n2nccc2n1 (stereo not given)	8.07%	
CCn1nc(C)c2nc(C)nc(NCCc3ccc(C)cc3)c21		34%
CO[C@H]1[C@@H]2CC[C@H]1CN(c1nc(C)nc3ccsc13)C2		70.73%

Compound	Percent Effect (50 µM)	Percent Effect (10 µM)
CCCc1nc(NCC(=O)N2CCOCC2)c2c(n1)c(C)nn2CC		3.704%
CCCOC(C)C(=O)NCCc1noc(CO)n1 (stereo not given)	-15.52%	
CC(C)Nc1oc(-c2ccc(S(=O)(=O)N(C)C)o2)nc1C#N		-12.9%
COc1c(C(=O)NCc2cnn(C)c2C)nnn1Cc1ccccc1		65.52%
C[C@@H]1CN(C(=O)c2ccccc2C#N)C[C@]1(C)O	10.95%	
Cc1ccc(C(=O)NCCCNCCCN(C)C)cn1	99.75%	
COCC1CCCCN1Cc1nc(-c2ccoc2)oc1C (stereo not given)		1.217%
COCCc1noc(C2CNC2)n1	-4.923%	
OC[C@@H]1CCCN1c1nccc(-c2c[nH]nc2-c2ccncc2)n1		-24.25%
Cc1cc(NCCO)nc2ccccc12	-2.255%	
CCn1nc(C)c2nnn(CC(=O)Nc3ccc(C)cc3)c(=O)c21		5.455%
Cc1ccc(N)c(C)n1	4.322%	
Cc1cc(C(=O)N(C)Cc2cccs2)nc(N2CCCCC2)n1		73.87%
Nc1nc(O)cc(N2CCC(c3cc(Cc4ccccc4)n[nH]3)CC2)n1		2.428%
CC[C@H](C)[C@H](N)C(=O)NC	-8.555%	
OC1(C2CCCCC2)CCNCC1	0.8115%	
COc1ccc(OCCc2nnc(NC(C)=O)s2)cc1		-4.781%
COc1ccc(CSc2nnc(N)[nH]2)c(Cl)c1	2.455%	
OCC1COCCN(Cc2ccc(C(F)(F)F)nc2)C1 (stereo not given)	17.84%	
N#CC1(NC(=O)C(O)Cc2ccccc2Cl)CCC1 (stereo not given)	-6.44%	
CC(C)C1=NOC2(CCN(Cc3c[nH]c4ccccc34)CC2)C1		33.52%
O=C(NC1CCCC1)c1cnccn1	54.91%	
CCn1nc2c(cc1=O)CN(c1ncnc3ccsc13)CC2		76.59%
CN(C)CC1CN(Cc2nc(-c3ccccn3)no2)CCO1 (stereo not given)		86.82%
